Data: the supplement of paper PMC11732987, “Enantioselective OTUD7B fragment discovery through chemoproteomics screening and high-throughput optimisation” (Communications Chemistry, 2025)

What was measured:
Experiment in all cases: log2 ratio of Biotin-Ahx-Ub-VS probe labelling (fragment/DMSO); higher = less target engagement (more negative = stronger competition), active = hit call of the paper (q ≤ 0.05, log2 ratio ≤ -1)
Conditions in all cases: compound concentration: 200 uM; treatment time: 3 h
USP9X = USP9X (UniProt Q93008)
Outline: (§1)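 HEK293T lysate in Tris/CHAPS/IGEPAL buffer with protease inhibitors (495 µg per sample) was given fragment at 200 µM or vehicle for 3 h, in triplicate. It then received Biotin-Ahx-Ub-VS at 0.5 µM final for 1 h. Labelled DUBs were NeutrAvidin-enriched, digested with LysC and trypsin, and run by diaPASEF LC-MS/MS. Values are average log2 fragment/vehicle ratios by unpaired t-test on global-median-normalised Spectronaut quantities of proteins with ≥2 unique peptides.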

UniProt O00487 = target: UniProt O00487
Chain of UniProt O00487 (O00487 whole entry): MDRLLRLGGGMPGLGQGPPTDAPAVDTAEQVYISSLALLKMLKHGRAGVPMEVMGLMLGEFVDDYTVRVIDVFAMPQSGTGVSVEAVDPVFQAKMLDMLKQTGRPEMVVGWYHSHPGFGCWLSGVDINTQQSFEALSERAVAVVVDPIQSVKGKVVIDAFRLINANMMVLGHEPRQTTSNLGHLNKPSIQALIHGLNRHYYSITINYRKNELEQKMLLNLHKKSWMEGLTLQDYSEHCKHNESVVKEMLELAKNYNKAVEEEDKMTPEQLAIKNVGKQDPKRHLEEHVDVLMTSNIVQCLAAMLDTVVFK
Outline: as §1

UniProt O00507 = target: UniProt O00507
Chain of UniProt O00507 (O00507 whole entry): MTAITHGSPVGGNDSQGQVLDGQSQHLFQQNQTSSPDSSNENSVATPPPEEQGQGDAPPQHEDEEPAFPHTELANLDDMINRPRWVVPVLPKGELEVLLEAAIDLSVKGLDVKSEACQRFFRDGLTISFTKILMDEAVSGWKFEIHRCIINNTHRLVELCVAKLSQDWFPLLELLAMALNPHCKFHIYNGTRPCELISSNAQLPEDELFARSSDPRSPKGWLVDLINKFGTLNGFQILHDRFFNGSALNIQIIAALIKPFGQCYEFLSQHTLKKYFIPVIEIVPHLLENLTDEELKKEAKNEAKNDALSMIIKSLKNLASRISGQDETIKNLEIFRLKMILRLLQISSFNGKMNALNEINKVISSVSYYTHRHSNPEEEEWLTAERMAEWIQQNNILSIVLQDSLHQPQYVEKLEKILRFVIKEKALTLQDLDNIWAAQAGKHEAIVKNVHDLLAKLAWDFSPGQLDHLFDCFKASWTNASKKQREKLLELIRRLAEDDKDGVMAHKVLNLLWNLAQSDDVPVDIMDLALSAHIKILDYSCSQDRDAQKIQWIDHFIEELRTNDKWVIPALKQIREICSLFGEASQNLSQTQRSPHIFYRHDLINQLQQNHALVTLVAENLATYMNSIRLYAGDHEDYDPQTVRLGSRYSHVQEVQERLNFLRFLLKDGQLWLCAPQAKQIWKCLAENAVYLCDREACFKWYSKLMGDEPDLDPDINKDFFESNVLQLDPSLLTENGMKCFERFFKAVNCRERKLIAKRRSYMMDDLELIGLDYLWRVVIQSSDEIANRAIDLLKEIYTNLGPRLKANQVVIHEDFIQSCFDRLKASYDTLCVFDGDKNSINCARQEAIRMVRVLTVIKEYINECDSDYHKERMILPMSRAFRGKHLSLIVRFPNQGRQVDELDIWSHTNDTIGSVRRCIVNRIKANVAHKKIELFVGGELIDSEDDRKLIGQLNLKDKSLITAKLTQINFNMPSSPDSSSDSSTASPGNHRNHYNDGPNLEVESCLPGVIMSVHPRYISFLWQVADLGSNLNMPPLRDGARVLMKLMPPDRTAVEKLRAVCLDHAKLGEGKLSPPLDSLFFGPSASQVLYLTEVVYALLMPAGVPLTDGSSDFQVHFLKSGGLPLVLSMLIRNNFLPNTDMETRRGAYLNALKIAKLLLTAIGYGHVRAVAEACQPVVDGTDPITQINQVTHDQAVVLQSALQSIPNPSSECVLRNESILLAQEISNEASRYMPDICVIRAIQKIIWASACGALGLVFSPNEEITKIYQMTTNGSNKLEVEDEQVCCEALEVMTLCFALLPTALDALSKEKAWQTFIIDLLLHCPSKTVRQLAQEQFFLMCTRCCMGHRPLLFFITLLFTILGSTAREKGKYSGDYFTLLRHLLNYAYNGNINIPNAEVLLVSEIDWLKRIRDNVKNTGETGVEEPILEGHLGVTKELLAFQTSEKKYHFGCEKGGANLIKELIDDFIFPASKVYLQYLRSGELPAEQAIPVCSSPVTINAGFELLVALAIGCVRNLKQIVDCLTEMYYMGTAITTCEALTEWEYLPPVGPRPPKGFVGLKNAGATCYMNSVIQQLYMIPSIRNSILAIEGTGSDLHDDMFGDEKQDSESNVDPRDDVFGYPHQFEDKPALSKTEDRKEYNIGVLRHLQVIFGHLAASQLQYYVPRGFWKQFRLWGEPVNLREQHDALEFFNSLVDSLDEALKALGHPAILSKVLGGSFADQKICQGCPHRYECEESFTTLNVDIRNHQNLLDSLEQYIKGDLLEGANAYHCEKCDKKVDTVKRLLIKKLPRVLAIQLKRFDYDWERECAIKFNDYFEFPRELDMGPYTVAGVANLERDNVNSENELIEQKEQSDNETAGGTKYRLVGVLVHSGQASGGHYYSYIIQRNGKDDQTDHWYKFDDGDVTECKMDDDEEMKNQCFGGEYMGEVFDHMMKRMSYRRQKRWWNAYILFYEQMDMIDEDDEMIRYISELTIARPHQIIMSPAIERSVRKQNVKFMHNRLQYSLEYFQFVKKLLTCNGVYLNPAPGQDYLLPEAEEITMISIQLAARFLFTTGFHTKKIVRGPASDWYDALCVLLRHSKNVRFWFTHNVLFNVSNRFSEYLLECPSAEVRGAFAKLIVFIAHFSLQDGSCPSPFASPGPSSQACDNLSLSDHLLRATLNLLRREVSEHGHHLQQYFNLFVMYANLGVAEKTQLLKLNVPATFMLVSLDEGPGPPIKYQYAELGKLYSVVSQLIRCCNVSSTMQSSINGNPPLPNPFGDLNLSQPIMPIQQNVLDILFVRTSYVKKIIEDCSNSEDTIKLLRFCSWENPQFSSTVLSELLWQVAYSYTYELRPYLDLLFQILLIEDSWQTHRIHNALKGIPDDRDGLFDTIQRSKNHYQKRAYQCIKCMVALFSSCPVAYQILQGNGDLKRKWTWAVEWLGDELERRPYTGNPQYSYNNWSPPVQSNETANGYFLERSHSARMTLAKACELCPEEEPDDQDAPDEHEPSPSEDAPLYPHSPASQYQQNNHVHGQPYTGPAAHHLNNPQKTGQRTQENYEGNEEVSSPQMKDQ
Outline: as §1

UniProt P51784 = target: UniProt P51784
Chain of UniProt P51784 (P51784 whole entry): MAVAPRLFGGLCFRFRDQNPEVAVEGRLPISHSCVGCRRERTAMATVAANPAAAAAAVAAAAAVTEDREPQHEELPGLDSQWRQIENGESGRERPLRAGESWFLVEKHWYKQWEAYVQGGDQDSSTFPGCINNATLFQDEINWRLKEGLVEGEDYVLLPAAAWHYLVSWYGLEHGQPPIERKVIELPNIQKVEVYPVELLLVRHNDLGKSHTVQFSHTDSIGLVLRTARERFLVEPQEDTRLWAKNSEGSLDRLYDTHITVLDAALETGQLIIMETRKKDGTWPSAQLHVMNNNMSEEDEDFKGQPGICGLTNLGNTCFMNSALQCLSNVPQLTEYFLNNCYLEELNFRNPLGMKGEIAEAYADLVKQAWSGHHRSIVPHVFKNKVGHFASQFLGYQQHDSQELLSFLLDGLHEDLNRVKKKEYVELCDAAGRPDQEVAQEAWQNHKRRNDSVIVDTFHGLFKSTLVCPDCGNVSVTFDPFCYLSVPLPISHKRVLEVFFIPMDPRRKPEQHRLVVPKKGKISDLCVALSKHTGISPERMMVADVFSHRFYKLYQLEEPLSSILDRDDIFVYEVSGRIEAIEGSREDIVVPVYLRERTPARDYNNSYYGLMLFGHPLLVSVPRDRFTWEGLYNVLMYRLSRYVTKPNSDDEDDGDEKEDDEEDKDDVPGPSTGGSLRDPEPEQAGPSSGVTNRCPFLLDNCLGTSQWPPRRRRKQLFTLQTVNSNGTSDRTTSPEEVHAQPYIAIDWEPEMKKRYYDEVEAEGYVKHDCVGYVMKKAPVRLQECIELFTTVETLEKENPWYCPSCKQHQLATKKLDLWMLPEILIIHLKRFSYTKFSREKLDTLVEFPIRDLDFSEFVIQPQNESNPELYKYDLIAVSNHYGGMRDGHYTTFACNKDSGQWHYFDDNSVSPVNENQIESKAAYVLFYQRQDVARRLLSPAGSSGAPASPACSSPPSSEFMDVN
Outline: as §1

UniProt Q5T2D3 = target: T1, UniProt Q5T2D3
T1 sequence (whole entry): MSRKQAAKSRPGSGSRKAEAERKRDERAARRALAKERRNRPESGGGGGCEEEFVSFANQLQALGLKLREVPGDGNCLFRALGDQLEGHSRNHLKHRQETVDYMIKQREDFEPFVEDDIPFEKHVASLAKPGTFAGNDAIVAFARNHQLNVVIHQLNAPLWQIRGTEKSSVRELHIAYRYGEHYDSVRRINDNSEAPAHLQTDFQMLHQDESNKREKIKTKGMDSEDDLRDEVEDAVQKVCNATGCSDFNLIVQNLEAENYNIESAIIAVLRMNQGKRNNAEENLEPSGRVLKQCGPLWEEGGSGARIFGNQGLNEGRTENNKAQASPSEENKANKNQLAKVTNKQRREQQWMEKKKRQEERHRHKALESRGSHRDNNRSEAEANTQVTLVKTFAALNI
Outline: as §1

UniProt Q8TE49 = target: T2, UniProt Q8TE49
T2 sequence (whole entry): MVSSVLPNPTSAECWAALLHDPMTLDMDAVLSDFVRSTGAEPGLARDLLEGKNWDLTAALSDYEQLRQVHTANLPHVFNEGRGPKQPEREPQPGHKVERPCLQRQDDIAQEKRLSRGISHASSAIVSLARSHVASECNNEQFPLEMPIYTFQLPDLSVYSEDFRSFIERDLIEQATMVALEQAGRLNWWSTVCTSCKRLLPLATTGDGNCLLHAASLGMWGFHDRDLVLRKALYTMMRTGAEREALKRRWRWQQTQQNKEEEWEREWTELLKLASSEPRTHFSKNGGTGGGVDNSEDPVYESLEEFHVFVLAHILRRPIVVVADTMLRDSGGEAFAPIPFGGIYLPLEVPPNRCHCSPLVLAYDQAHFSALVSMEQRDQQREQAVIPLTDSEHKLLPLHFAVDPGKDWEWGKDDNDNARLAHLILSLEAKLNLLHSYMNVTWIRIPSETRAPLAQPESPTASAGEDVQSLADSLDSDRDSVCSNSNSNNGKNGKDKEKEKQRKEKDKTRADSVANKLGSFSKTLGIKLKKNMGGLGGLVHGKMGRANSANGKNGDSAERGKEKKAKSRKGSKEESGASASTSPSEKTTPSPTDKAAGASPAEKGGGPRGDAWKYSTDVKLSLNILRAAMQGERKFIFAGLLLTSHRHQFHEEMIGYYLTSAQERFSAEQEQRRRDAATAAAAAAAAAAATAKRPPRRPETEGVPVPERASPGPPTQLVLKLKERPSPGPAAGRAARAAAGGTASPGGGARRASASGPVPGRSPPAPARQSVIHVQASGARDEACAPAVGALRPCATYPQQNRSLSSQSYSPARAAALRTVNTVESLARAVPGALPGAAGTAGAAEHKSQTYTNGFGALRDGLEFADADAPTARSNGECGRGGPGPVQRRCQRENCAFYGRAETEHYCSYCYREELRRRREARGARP
Outline: as §1

UniProt Q9P2H5 = target: T3, UniProt Q9P2H5
T3 sequence (whole entry): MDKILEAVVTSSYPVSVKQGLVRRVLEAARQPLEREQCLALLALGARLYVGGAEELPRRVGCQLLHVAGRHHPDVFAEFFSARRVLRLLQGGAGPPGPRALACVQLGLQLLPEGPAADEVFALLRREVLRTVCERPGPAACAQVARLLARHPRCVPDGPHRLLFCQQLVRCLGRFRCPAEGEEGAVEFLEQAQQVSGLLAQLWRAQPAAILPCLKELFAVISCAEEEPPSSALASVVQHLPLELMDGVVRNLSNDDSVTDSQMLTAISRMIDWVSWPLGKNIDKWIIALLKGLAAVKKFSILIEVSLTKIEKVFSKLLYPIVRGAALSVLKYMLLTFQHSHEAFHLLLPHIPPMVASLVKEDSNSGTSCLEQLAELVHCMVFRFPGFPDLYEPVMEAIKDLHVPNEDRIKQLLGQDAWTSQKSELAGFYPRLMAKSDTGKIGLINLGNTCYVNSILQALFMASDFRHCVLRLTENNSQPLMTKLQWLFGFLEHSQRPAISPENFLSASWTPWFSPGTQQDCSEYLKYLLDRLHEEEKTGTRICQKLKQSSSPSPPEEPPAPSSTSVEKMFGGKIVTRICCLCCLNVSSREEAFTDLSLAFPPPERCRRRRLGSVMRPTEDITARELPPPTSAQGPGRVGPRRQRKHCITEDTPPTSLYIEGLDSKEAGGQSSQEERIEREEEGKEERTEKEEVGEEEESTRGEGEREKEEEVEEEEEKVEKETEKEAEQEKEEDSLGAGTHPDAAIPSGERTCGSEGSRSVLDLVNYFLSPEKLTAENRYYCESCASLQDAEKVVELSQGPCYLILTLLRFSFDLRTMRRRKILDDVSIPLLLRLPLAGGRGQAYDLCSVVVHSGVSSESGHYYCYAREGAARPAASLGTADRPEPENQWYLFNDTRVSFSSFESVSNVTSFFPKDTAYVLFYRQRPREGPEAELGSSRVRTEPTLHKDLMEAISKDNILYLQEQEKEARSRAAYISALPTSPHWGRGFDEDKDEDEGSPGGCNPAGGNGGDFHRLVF
Outline: as §1

UniProt Q9UGI0 = target: T4, UniProt Q9UGI0
T4 sequence (whole entry): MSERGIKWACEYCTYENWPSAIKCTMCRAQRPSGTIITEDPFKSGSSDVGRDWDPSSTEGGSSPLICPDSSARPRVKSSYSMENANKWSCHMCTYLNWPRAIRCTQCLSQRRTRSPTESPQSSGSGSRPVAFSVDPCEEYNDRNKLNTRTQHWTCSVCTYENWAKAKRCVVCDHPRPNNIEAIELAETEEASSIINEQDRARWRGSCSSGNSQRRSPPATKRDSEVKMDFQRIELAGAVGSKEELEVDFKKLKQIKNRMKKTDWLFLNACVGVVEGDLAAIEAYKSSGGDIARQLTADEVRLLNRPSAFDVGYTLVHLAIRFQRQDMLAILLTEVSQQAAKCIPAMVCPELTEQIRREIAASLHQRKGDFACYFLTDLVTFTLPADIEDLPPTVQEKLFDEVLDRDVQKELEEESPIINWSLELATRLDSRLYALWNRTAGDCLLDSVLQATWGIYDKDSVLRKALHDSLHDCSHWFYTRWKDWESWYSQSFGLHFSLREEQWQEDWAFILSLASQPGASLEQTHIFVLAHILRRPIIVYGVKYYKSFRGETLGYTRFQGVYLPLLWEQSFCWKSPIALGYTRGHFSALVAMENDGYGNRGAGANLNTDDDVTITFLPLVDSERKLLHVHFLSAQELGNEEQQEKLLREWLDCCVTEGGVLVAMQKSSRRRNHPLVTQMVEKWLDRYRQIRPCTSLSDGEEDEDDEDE
Outline: as §1

YOD1 = target: T5, YOD1 (UniProt Q5VVQ6)
T5 sequence (whole entry): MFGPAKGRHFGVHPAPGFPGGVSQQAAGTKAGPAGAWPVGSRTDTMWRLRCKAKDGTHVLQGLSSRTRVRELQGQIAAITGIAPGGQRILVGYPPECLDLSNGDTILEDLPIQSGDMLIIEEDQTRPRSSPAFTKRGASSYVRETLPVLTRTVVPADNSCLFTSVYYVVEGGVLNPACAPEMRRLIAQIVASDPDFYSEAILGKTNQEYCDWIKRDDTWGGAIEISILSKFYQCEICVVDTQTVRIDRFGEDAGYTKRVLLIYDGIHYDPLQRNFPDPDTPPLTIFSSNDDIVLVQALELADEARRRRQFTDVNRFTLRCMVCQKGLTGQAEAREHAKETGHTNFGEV
Outline: as §1

Measured: log2 ratio of Biotin-Ahx-Ub-VS probe labelling

CN(C)C(=O)c1ccc(NC(=O)CCl)cc1
inactive: USP9X -0.0881 | UniProt O00487 -0.0189 | UniProt O00507 0.0581 | UniProt P51784 -0.0219 | UniProt Q5T2D3 0.0298 | UniProt Q8TE49 0.182 | UniProt Q9P2H5 0.102 | UniProt Q9UGI0 -0.97 | YOD1 0.0572
